Compounds with a hit are over-represented: about 9.2% of the library has one in this group of screens.
ALDH1A1 block = blocks purified human ALDH1A1 activity; Purified ALDH1A1, NADH fluorescence, propionaldehyde substrate; Potency, µM (top dose mostly 75.3 µM), inactives show top-dose activity, negative = inhibition, most hits filed as inhibitors; 7.3% of 220,000 active; AID 1030;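 further: plate controls were no enzyme wells and a reference inhibitor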
HTT ATP protect = cytoprotection in Huntington HTT-Q103 PC12 cell model; PC12 HTT-Q103 induced, cytoprotection, ATP luminescence, 40 h; Potency, µM (series often up to 56.4 µM), for the others: cytoprotection (ATP increase), most hits filed as activators; AID 1471; 0.14% of 230,000 active; active means well fitted curve in the direction sought with a large enough effect; inconclusive means small, poorly fitted or top-dose-only effect, or another doubt; inactive means no such curve, though single readings can be large; an effect the other way counts as inactive or inconclusive; further: % of control where 0% means no effect; nearly all actives have a fitted effect of over 45% in size
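Cells were plated at 1500 per well in phenol red-free DMEM with 5% equine and 5% calf serum. Tebufenozide (100 nM final) and compounds were added, then ATPlite reagent, and luminescence was read.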
JMJD2E inh = JMJD2E (human) inhibition; B2RXH2; JMJD2E catalytic domain, FDH-coupled NADH fluorescence (FDH is formaldehyde dehydrogenase); Potency, µM (series often up to 57.1 µM), for the others: top-dose activity change, negative = inhibition, hits mostly inhibitors; 1.6% of 230,000 active; AID 2147;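 further: 0% = wells with enzyme and -100% = buffer wells without enzyme; nearly all actives have a fitted effect of over 50% in size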
Target sequence (B2RXH2 1-337 limits assumed): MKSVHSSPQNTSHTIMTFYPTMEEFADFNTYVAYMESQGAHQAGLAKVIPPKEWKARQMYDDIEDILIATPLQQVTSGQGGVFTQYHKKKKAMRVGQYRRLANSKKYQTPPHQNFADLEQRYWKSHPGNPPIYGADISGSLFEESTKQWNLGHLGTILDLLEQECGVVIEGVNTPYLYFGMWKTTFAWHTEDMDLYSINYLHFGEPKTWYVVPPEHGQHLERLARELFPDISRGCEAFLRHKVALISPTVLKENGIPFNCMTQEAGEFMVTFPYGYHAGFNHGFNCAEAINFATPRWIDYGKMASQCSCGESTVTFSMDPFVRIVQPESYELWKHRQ
LMNA splice mod = changes lamin A minigene splicing in HeLa cells | HeLa LMNA splicing GFP/RFP minigene ratio, 48 h | Potency, µM (highest dose often 46.1 µM), without a hit: at the highest dose ratio change, negative = inhibition, hits mostly inhibitors | 0.01% of 200,000 active; active means well fitted inhibition curve with a large enough effect in the signal ratio, with a control signal flat, not every such curve was filed as active; inconclusive means small, poorly fitted or top-dose-only effect, or effect the other way, or a change in a side signal; the % refers to the signal ratio; further: on the % scale 0 is the no-effect control and ±100 the full control effect
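S3 HeLa stable clones carrying a lamin A-EGFP splicing minigene plus DsRed2 were seeded at 600 cells/well in Opti-MEM with 2% FBS, pin-dosed and incubated 48 h at 37°C. Acumen cytometry (488 nm) gave the GFP/RFP total-intensity ratio.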
HPGD inh = blocks human HPGD enzyme activity | purified HPGD, NADH fluorescence kinetic, PGE2 substrate | Potency, µM, for the others: at the highest dose activity change, negative = inhibition, hits mostly inhibitors | 4.3% of 150,000 active; further: on the % scale 0 is the no-effect control and ±100 the full control effect
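20 nM HPGD preincubated 15 min at room temperature with compound in 50 mM Tris-HCl pH 8, 0.01% Tween 20. Started with 1 mM NAD+ and 30 uM prostaglandin E2; NADH fluorescence (360/450 nm) read 5 times over 30-s intervals, last minus first.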
HttQ103 aggreg = inhibitors of mutant huntingtin aggregate formation in PC12 cells. Potency, µM (top dose mostly 46.1 µM), without a hit: top-dose activity change, negative = inhibition, actives largely listed as inhibitors. AID 1688. 1.1% of 220,000 active. PC12 HttQ103-GFP aggregates, Acumen cytometry, 40 h; active means well fitted curve in the direction sought with a large enough effect; inconclusive means small, poorly fitted or top-dose-only effect, or another doubt; inactive means no such curve, though single readings can be large; an effect the other way counts as inactive or inconclusive; further: on the % scale 0 is the no-effect control and ±100 the full control effect; nearly all actives have a fitted effect of over 60% in size
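Inducible Q103 Huntingtin exon 1–GFP PC12 line, 1500 cells/well in phenol red free DMEM with 5% equine and 5% calf serum. Tebufenozide 100 nM induced expression; compounds titrated; aggregates quantified by cytometry.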
* marks the source's active call; other numbers are inactive results; ? = inconclusive; . = no result given; [ ] = dose if it differs, or a comment. Unless noted, the call rests on the fitted dose curve; in most records, active means well fitted inhibition curve with a large enough effect (not every such curve was filed as active); inconclusive means small, poorly fitted or top-dose-only effect, or another doubt; inactive means no such curve, though single readings can be large or run the other way. Potency means the concentration at half of the fitted maximal effect.

SMILES	ALDH1A1 block	HTT ATP protect	JMJD2E inh	LMNA splice mod	HPGD inh	HttQ103 aggreg
O=C(Nc1nc2ccc(S(=O)(=O)N3CCCCC3)cc2s1)C1CCCO1 (centres undefined)	?	-25%	-2%	-7%	-6%	-2%
Nc1ccc2ncccc2c1	?	-17%	?	9%	-19%	?
Cc1ccc(CC(=O)NCc2ccc3c(c2)OCO3)cc1	-9%	-31%	10%	12%	-17%	7%
COc1ccc(N2CCN(C(=O)c3ccccc3F)CC2)c([N+](=O)[O-])c1	.	11%[10 µM]	-8%	.	.	14%[9.22 µM]
CC(C)N1C(=O)S/C(=C/c2ccc3c(c2)n(C)c(=O)n3C)C1=O	8.9µM*	-8%	-4%	?	?	2%
COC(=O)c1cc(NCc2cccs2)ccc1N1CCOCC1	18µM*	-8%	-22%	-3%	-9%	-23%
O=C(c1sc2ccccc2c1Cl)N1CCN(c2ncccn2)CC1	13µM*	.	0%	?	-11%	-22%
O=C(/C=C/c1cccc([N+](=O)[O-])c1)NCC1CCCO1 (centres undefined)	14µM*	13%[10 µM]	-5%	-5%	6.3µM*	5%
C[C@@H]1C[C@@]2(C)Oc3ccccc3[C@H]3OC[C@]1(COC(=O)Nc1ccccc1)[C@@H](C)[C@@H]32	.	-11%	.	.	.	.
COCCNC(C(=O)Nc1ccc([N+](=O)[O-])cc1Br)c1ccccc1 (centres undefined)	13µM*	-14%[10 µM]	-13%	?	-16%	2%
CCCCCc1nc2sc3c(c2c(=O)n1NC(=O)c1ccc([N+](=O)[O-])cc1)CC(C)(C)OC3	8.9µM*	2%[10 µM]	-5%	?	-10%	?
CC1CCCC(C)N1C(=O)CSc1nnnn1-c1cccc2c1CCCC2 (centres undefined)	28µM*	-57%	-6%	3%	-16%	?
Cc1cc(C)n(CCc2nc(-c3ccco3)cs2)n1	7.1µM*	-5%	-18%	6%	?	7%
O=C(NCCNCc1cccs1)c1ccccc1F	-16%	14%[10 µM]	?	?	.	-3%
CCCc1cc(=O)[nH]c(SCc2nc3ccc([N+](=O)[O-])cc3[nH]2)n1	-15%	7%[10 µM]	14%	?	18µM*	-9%
CSc1nc2sc3c(c2c(=O)n1C)CCCC3	?	-22%	8%	-6%	-12%	1%
CC(=O)[C@@H]1[C@H]2[C@H](C(=O)[C@H]3OC[C@@H]2O3)[C@H]2C=Cc3ccccc3N21	25µM*	8%[1.9 µM]	13µM*	.	-25%	.
Cc1ccc(CSCCC(=O)N2CCN(c3ccc(F)cc3)CC2)cc1	.	.	.	-3%[46 µM]	.	.
Cc1cccc(C)c1NC(=O)CCSCCc1ccccn1	.	.	.	0%[46 µM]	.	.
N#Cc1cccc(NC(=O)N2CCCC3(CCN(S(=O)(=O)c4ccccc4)CC3)C2)c1	-12%	26%	.	.	3%	.
Cc1ccc(C)c(NC(=S)NNC(=O)c2csc(C(C)C)c2)c1	13µM*	10%[10 µM]	12%	?	-10%	-1%
Cc1ccc(NC(=O)NC2=N/C(=C(/C#N)C(=O)N3CCCC3)c3ccccc32)cc1	0.63µM*	-11%[10 µM]	5%	10%	-21%	0%
CC(C)(C)Nc1nc(OCC#N)nc(N2CCCCC2)n1	18µM*	-16%[10 µM]	2%	.	.	-8%[9.22 µM]
Cc1ccc(/C=C2\S/C(=N/S(=O)(=O)c3cccs3)NC2=O)cc1	.	18%[10 µM]	-3%	.	.	19%[9.22 µM]
COc1ccc2nc3sc(C(=O)NCc4cccs4)c(N)c3cc2c1	4µM*	-35%	?	?	?	3%
NNC(=O)c1cc2c(N3CCC(Cc4ccccc4)CC3)ncnc2s1	?	-13%[10 µM]	?	?	.	?
COc1ccc(CN2C(=O)NC(C)(c3ccc(C)cc3)C2=O)cc1F (centres undefined)	0.35µM*	-6%	3%	-16%[46 µM]	.	12%
Cc1ccc(N2C(=O)CSC23C(=O)N(CC(=O)Nc2ccccc2F)c2ccccc23)cc1C (centres undefined)	.	.	.	13%[46 µM]	.	.

Source: PubChem
